High-throughput results as filed in PubChem.
An excerpt weighted towards active compounds, which were near 1.1% of everything screened.
LmPK inhibitor: inhibitors of Leishmania mexicana pyruvate kinase | 0.37% of 290,000 active | Potency, µM (doses to about 57.5 µM), without a hit: top-dose activity change, negative = inhibition, most hits filed as inhibitors | Q27686 | purified LmPK, Kinase-Glo ATP luminescence, 1 h | AID 1721; further: on the % scale 0 is the no-effect control and ±100 the full control effect
Target sequence (Q27686 whole entry, looked up): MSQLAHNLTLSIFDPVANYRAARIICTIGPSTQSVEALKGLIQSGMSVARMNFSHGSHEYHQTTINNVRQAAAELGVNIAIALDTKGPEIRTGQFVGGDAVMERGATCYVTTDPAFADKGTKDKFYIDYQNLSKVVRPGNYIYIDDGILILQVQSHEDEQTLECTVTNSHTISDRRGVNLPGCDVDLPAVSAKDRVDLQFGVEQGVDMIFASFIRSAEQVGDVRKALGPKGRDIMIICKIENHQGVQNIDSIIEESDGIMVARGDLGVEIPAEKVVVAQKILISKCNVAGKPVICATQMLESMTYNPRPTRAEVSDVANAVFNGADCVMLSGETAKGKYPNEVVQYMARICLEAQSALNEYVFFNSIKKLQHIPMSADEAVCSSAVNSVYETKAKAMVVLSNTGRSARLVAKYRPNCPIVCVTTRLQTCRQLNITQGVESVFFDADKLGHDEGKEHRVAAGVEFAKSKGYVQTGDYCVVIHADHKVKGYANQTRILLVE
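Purified LmPK (0.1 nM) with 0.5 mM PEP and 0.1 mM ADP in imidazole buffer pH 7.2 with MgCl2/KCl, 1 h at room temperature. ATP formed was read by luciferase luminescence and normalized to no-enzyme and uninhibited controls.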
TbPYK inhibitor: inhibitors of Trypanosoma brucei pyruvate kinase | Q57TT1 | TbPYK enzyme, Kinase-Glo Plus ATP luminescence, 45 min | Potency, µM (titrated, usually from 76.8 µM), for the others: top-dose activity, negative = inhibition, hits mostly inhibitors | 0.12% of 410,000 active | AID 624173; further: on the % scale 0 is the no-effect control and ±100 the full control effect; nearly all actives have a fitted effect of over 50% in size
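Assay buffer: 50 mM TEA pH 7.2, 100 mM KCl, 10 mM MgCl2, 0.05% BSA, 0.01% Tween-20. Pyruvate kinase from T. brucei plus substrate met compound, then ADP (130 uM final). Luminescence was read post 45 min RT.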
SARS PLpro yeast: blocks SARS-CoV papain-like protease in a yeast assay | 0.19% of 330,000 active | Potency, µM (series often up to 32.9 µM), for inactives: top-dose activity, positive = growth rescue, most hits filed as activators | AID 485353 | S. cerevisiae expressing SARS-CoV PLpro, growth rescue; calls by dose curve; further: 0% is about no effect; nearly all actives have a fitted effect of over 55% in size
RE007 growth inh: less growth of the S. pombe RE007 Vpr strain; S. pombe RE007 Vpr strain, BacTiter-Glo ATP luminescence, 24 h; Potency, µM (top dose mostly 92.2 µM), for the others: at the highest dose activity change, negative = less growth, actives largely listed as inhibitors; 0.21% of 360,000 active; AID 651644; active means well fitted falling curve with a large enough effect; inconclusive means small, poorly fitted or top-dose-only effect; inactive means no such curve, though single readings can be large or run the other way; further: on the % scale 0 is the no-effect control and ±100 the full control effect; nearly all actives have a fitted effect of over 50% in size
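Fission yeast strain RE007, carrying one chromosomally integrated HIV-1 vpr copy, was seeded at OD 0.01 in PMG+AL medium with 23 nL pinned compound. After 24 h at 30 °C and 99% humidity, viability was read by BacTiter-Glo luminescence.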
Giardia FBPA inh-1: blocks Giardia fructose-bisphosphate aldolase activity. purified Giardia FBPA. Potency, µM (series often up to 59.6 µM), without a hit: at the top dose activity, negative = inhibition, most hits filed as inhibitors. 0.71% of 290,000 active; further: on the % scale 0 is the no-effect control and ±100 the full control effect; nearly all actives have a fitted effect of over 55% in size
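Giardia FBPA (40 nM reagent) was preincubated 10 min at RT with compound (up to 57.5 uM final), then substrate plus GAPDH/TPI/NAD/arsenate coupling system with diaphorase/resazurin was added; resorufin fluorescence (525/598 nm) was read after 20 min.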
Giardia growth: blocks growth of Giardia lamblia trophozoites. shares compounds with Giardia FBPA inh-1. Giardia lamblia trophozoite growth inhibition. Potency, µM (highest dose often 57.5 µM), without a hit: top-dose activity change, negative = inhibition, most hits filed as inhibitors. 5% of 1,500 active. AID 2785;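 further: trophozoites exposed to compound for 48 h at 37 °C; on the % scale 0 is the no-effect control and ±100 the full control effect; nearly all actives have a fitted effect of over 70% in size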
Mammalian tox: toxic to mammalian cells in Giardia aldolase counter-screen; Potency, µM (highest dose often 57.5 µM), without a hit: at the highest dose viability change, negative = toxicity, usual class: inhibitors; 4% of 1,500 active; shares compounds with Giardia FBPA inh-1; AID 2786; mammalian cell viability counter-screen, qHTS;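 further: Chinese hamster ovary cells used as mammalian cytotoxicity surrogate; viability measured as cellular ATP by luminescence; compound exposure lasted 48 h before reading; on the % scale 0 is the no-effect control and ±100 the full control effect; nearly all actives have a fitted effect of over 60% in size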
Giardia FBPA inh-2: confirmation of Giardia fructose-bisphosphate aldolase inhibitors. shares compounds with Giardia FBPA inh-1. purified Giardia aldolase enzyme activity, qHTS. Potency, µM (doses to about 57.5 µM), inactives show top-dose activity change, negative = inhibition, most hits filed as inhibitors. 5% of 1,500 active; further: on the % scale 0 is the no-effect control and ±100 the full control effect; nearly all actives have a fitted effect of over 45% in size
Rabbit aldolase: rabbit FBP aldolase inhibition by Giardia aldolase hits | AID 2794 | shares compounds with Giardia FBPA inh-1 | Rabbit muscle FBPA enzyme inhibition, selectivity counter-screen | 4% of 1,500 active | Potency, µM (series often up to 57.5 µM), for inactives: top-dose activity, negative = inhibition, usual class: inhibitors; further: on the % scale 0 is the no-effect control and ±100 the full control effect; nearly all actives have a fitted effect of over 60% in size
GAPDH counter: counter-screen for Giardia aldolase inhibitors: GAPDH coupling enzyme; GAPDH coupling enzyme counterscreen, biochemical, qHTS; shares compounds with Giardia FBPA inh-1; 6% of 1,500 active; Potency, µM (series often up to 57.5 µM), without a hit: top-dose activity change, negative = inhibition, usual class: inhibitors; further: on the % scale 0 is the no-effect control and ±100 the full control effect; nearly all actives have a fitted effect of over 55% in size
Starred values were filed as active, the others as inactive; ? = inconclusive; · = not tested or not shown; [ ] = another dose, or the depositor's remark. Unless noted, the call rests on the fitted dose curve; in most records, active means well fitted curve in the direction sought with a large enough effect; inconclusive means small, poorly fitted or top-dose-only effect, or another doubt; inactive means no such curve, though single readings can be large; an effect the other way counts as inactive or inconclusive. Potency means the concentration at half of the fitted maximal effect.

SMILES	LmPK inhibitor	TbPYK inhibitor	SARS PLpro yeast	RE007 growth inh	Giardia FBPA inh-1	Giardia growth	Mammalian tox	Giardia FBPA inh-2	Rabbit aldolase	GAPDH counter
CC(C)c1ccc(NC(=S)NN2C(C)CCCC2C)cc1 (stereo unspecified)	-2%	-8%	?	-2%	1%	·	·	·	·	·
CC12CCC(=O)CC1CCC1C2CCC2(C)C1CCC2(C)O (stereo unspecified)	·	-10%	·	·	·	·	·	·	·	·
O=C(C1=C(O)C(=O)N(c2nccs2)C1c1ccccc1)c1cc2ccccc2o1 (stereo unspecified)	-16%	-11%	-2%	-18%	16µM*	-30%	10%	1%	10%	15%
Cc1ccccc1Cn1ccn(-c2ccc(F)c(F)c2)c(=O)c1=O	·	2%	·	·	·	·	·	·	·	·
C#CCCCO/N=C1/C[C@@H](O)[C@@H](O)[C@@H]2[C@@H]3C(=O)N([C@@H](C)c4ccccc4)C(=O)[C@H]3CC[C@@H]12	·	·	·	·	3%[12.9 µM]	·	·	·	·	·
CN(C)c1ccc(/C=N/NC2=NS(=O)(=O)c3ccccc32)cc1	-3%	-6%	1%	33%	?	·	·	·	·	·
O=C(CSc1c2c(nc3cc(Cl)ccc13)CCCC2)NCCN1CCOCC1	0%	2%	6%	-3%	1%	·	·	·	·	·
O=C1C=C(O)c2cccc(O)c2C1=O	-2%	-4%	-2%	?	5.6µM*	3%[10.4 µM]	19%	?	-21%	?
CCOc1cc(CNc2ccc(N3CCCCC3)cc2)cc(Br)c1OCC(=O)NC(C)(C)C	4%	-5%	-28%	·	-7%	·	·	·	·	·
CC1[C@H]2Cc3ccc(O)cc3[C@]1(C)CCN2CCc1ccccc1 (stereo partly specified)	·	1%	-2%	-7%	·	·	·	·	·	·
NNc1nc2c(-c3ccc(Cl)cc3)nnn2c2ccccc12	-12%	3%	-2%	-4%	14µM*	?	?	-14%	-19%	-13%
O=c1[nH]c(=S)n(-c2ccc(Br)cc2)c2ncccc12	·	-4%	·	-8%	·	·	·	·	·	·
O=C(Nc1nnc(-c2ccco2)o1)c1ccc(S(=O)(=O)N2CCCC2)cc1	1%[11.5 µM]	6%	4%	16%	5µM*	0%[10.4 µM]	-6%	11%	12%	-15%
COc1ccc(C)cc1NC(=O)C1CCCN(c2ncnc3onc(C)c23)C1 (stereo unspecified)	·	0%	·	·	·	·	·	·	·	·
CCOC(=O)c1cnc2c(C(F)(F)F)cccc2c1Nc1cccc(C(=O)OC)c1	·	-3%	·	·	·	·	·	·	·	·
CCN1CCc2c(sc(NC(=O)Cc3ccccc3)c2C(=O)OC)C1	-4%	5%	-4%	2%	14µM*	5%[10.4 µM]	4%	9%	12%	16%
CC(=O)Nc1ccc(C(=O)OCc2ccc(Br)cc2)cc1	1%	-9%	-69%	-10%	8%	·	·	·	·	·
